USP7 inh: blocks human USP7 ubiquitin-rhodamine cleavage | Q93009 | purified USP7, Ub-rhodamine cleavage fluorescence | inhibition, % at 20 µM | 47,000 compounds, 0.3% hits | AID 1645854
USP8 block: inhibitors of human USP8 deubiquitinase; P40818; purified USP8, Ub-rhodamine cleavage fluorescence, 30 min; inhibition, % at 20 µM; 47,000 compounds, 4.2% hits; AID 1645853
USP10 block: blocks human USP10 ubiquitin-rhodamine cleavage; Q14694; purified USP10, Ub-rhodamine fluorescence, 60 min; inhibition, % at 20 µM; 47,000 compounds, 1.1% hits; AID 1645856
UCHL1 inh: human UCHL1 deubiquitinase inhibition. P09936. purified UCHL1, Ub-rhodamine cleavage fluorescence. inhibition, % at 20 µM. 47,000 compounds, 0.2% hits
OTUD3 block: human OTUD3 deubiquitinase inhibition | Q5T2D3 | purified OTUD3, Ub-rhodamine fluorescence, 2 h | inhibition, % at 25 µM | 47,000 compounds, 0.7% hits | AID 1645858
Target sequence (Q5T2D3 whole entry, looked up): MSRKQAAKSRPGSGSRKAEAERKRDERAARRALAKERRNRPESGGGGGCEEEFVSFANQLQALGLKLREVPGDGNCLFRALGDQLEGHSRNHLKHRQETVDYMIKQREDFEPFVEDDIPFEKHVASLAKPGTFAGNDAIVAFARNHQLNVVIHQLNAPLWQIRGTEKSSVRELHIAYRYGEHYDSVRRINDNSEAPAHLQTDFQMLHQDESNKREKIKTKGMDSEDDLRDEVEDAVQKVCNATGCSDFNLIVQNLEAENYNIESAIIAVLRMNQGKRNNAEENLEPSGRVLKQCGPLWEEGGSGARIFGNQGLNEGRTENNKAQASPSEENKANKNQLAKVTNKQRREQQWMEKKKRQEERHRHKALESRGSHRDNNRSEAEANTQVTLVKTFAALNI
Numbers stand for hits; 0 = inactive; - = no result shown. An excerpt weighted towards active compounds, which were near 5% of everything screened. Rule as the data show it: active = inhibition above about 30%; inactive = the rest.

SMILES	USP7 inh	USP8 block	USP10 block	UCHL1 inh	OTUD3 block
O=S(=O)(Nc1nc(-c2ccco2)c(-c2ccco2)s1)c1ccc(F)cc1F	0	37	0	0	0
O=C(O)c1cc(-c2ccccc2)n[nH]1	0	0	0	0	0
COc1ccc(NC(=O)C2Oc3ccc(C)cc3NC2=O)cc1Cl (stereo not drawn)	0	0	0	0	0
COc1ccc(C(CNC(=O)CCc2ccccc2)N2CCOCC2)cc1 (stereo not drawn)	0	0	0	0	0
O=C(O)c1c(CNC2CCCCCC2)c2ccccc2n1Cc1ccc(F)cc1	0	0	0	45	0
Cc1cc(C)cc(OCC(=O)N2CCN(c3ccccn3)CC2)c1	0	0	0	0	0
Cc1ccc(Cn2c(=O)c3ncccc3n(CC(=O)NCc3ccc(F)cc3)c2=O)cc1	0	81.4	33.5	0	45.2
O=C(NCC1CCCO1)c1cc2c(cn1)[nH]c1ccccc12 (stereo not drawn)	0	0	0	0	0
Cc1cc(=O)oc2cc(NC(=O)c3ccccc3C(=O)O)ccc12	-	0	0	0	0
O=S(=O)(Cc1ccc(F)cc1)c1c[nH]c2ccccc12	0	68	0	0	0
CC(C)=CCc1c2c(c3occ(-c4ccc(O)c(O)c4)c(=O)c3c1O)C=CC(C)(C)O2	0	0	62.5	0	80.6
Cc1ccc(NC(=O)c2cnc3ccccc3n2)cc1Cl	0	65.0	0	0	0
Cc1cc(N2CC3(CCCCC3)OC2=O)nc(C2CCCN2C(=O)C(C)(C)C)n1 (stereo not drawn)	0	0	0	0	0
O=C(Cn1cnc2ccccc2c1=O)NC(c1ccccc1)c1ccccc1	0	0	0	0	0
O=C(CNC(=O)c1ccc(F)c(F)c1)Nc1nc2ccccc2[nH]1	0	0	0	0	0
Cc1cccc(NC(=O)C2CC(=O)NC(N3CCN(c4ccccc4)CC3)=N2)c1 (stereo not drawn)	0	34	0	0	0
O=c1c2cnc(N3CCCCC3)nc2ccn1Cc1ccc2c(c1)OCO2	0	41.6	0	0	0
COc1cc(-c2nc(C(N)=O)c3[nH]c(=O)n(-c4ccccc4)c3n2)ccc1O	0	0	0	0	0
CNc1nc(C2CCN(C(=O)C3(c4cccc(C)c4)CCOCC3)C2)nc2c1CCN(C)C2 (stereo not drawn)	0	37	0	0	0
Cc1cccc(-c2nc(C(N)=O)c3[nH]c(=O)n(-c4ccccc4)c3n2)c1	0	74.8	0	0	0
COc1cccc2cc(C(=O)N3CC(c4nc(-c5ncccn5)no4)C3)oc12	0	0	0	0	0
Cc1cc(C)n(-c2cccc(C(=O)Nc3ccc4c(c3)CCN4S(C)(=O)=O)c2)n1	0	0	0	0	0
CCCCCCCc1cc(OC(=O)c2c(CCCCCCC)cc(O)cc2O[C@@H]2O[C@H](CO)[C@@H](O)[C@H](O)[C@H]2O)cc(O)c1C(=O)O	101.0	99.3	100.8	88.2	101.5
O=C(c1ccc(OCC2CCCN(C(=O)c3ccc(F)cc3)C2)cc1)N1CCOCC1 (stereo not drawn)	0	0	0	0	0
CCCc1ncc(CN2CCC3(CC2)CN(C(C)=O)Cc2ccccc2O3)cn1	0	0	0	0	0
SMILES	USP7 inh	USP8 block	USP10 block	UCHL1 inh	OTUD3 block
CC(C)CCn1c(CN2CCc3ccccc3C2)nc2c1c(=O)n(C)c(=O)n2C	0	0	0	0	0
Cc1ccc(C(=O)NCCc2nc(-c3ccc4c(c3)OCO4)n[nH]2)cc1F	0	32	0	0	0
O=C(c1cscn1)N1CCC2(CC1)CC1(CO2)Nc2ccccc2-n2cccc21 (stereo not drawn)	0	94.2	0	0	0
O=C(NC1CC1)c1nc(-c2cn(-c3ccc(F)cc3)nn2)no1	0	0	0	0	0
Cc1cnnn1-c1ccc(C(=O)Nc2ccc(Cl)cc2Cl)cc1	0	59.1	0	0	0
COc1ccc2c(C)cc(SCC(=O)Nc3nsc(-c4ccc(C)cc4)n3)nc2c1	0	0	0	0	47
O=S(=O)(c1ccccc1)c1cnc2ccc(F)cc2c1N1CCC2(CC1)OCCO2	0	0	0	0	0
Cc1cc(C(Nc2ccccn2)c2ccc(Cl)cc2)c(NC(=O)c2ccco2)s1 (stereo not drawn)	0	35	0	0	0
CCCN1C(=O)Cc2c(C)nc(-c3cccc(F)c3)nc21	0	75.1	0	0	0
Cc1ccc(CN2CC[C@H]3COC(=O)N(C)[C@@H]3C2)cc1	0	0	0	0	0
Cc1ccc(CNC(=O)Cn2c(=O)n(CCCC(=O)NCc3ccc(F)cc3)c(=O)c3ccccc32)cc1	0	43.2	43.7	0	0
COc1ccc(C(=O)c2nnn(-c3ccc(OC(F)(F)F)cc3)c2C)cc1	0	33	0	0	0
NC(=O)c1ccccc1OCC(=O)N1CCc2ccccc21	0	0	0	0	0
O=C(CN1CCN(S(=O)(=O)c2ccc3c(c2)OCCCO3)CC1)N1CCCc2ccccc21	0	0	0	0	0
CCc1noc(CN2CCCC2Cn2nc(C)cc2C)n1 (stereo not drawn)	0	0	0	0	0
COCC1OC(OC2OCC3OC4(OC(C)C(O)(C(C)=O)C5OCOC54)O[C@H]3[C@H]2OC(=O)C(C)C)[C@@H](OC)[C@@H](O)C1O[C@@H]1O[C@H](C)[C@H](OC)[C@H](OC2O[C@H](C)C3OC4(C[C@@H](O)C(O[C@H]5C[C@@H](O)C(OC(=O)c6c(C)c(Cl)c(O)c(Cl)c6OC)[C@@H](C)O5)[C@@H](C)O4)O[C@@]3(C)[C@@H]2O)C1O (stereo partly drawn)	0	0	0	0	0
CN1CCCN(C(=O)c2c3c(NCc4ccccc4)ncnc3n3ccccc23)CC1	0	0	0	0	0
CC1Oc2ccc(NC(=O)c3ccc(NS(=O)(=O)c4ccc5c(c4)OCCO5)cc3)cc2NC1=O (stereo not drawn)	0	0	0	0	0
Cc1cccc(Nc2nccc(-n3nc(C)cc3C)n2)c1	0	0	0	0	0
Cc1ccc(NC(=O)c2cc(-c3ccncc3)n[nH]2)c(Cl)c1	0	0	0	0	0
O=C(Nc1ccccc1)c1c(O)c2cnn(Cc3ccccc3)c2[nH]c1=O	0	57	0	0	0
COc1ccc(C)cc1S(=O)(=O)NNc1nc(C)cc(C)n1	0	76.4	0	0	0
Nc1c(C(=O)NCc2ccc3c(c2)OCO3)nnn1Cc1ccc(Br)cc1F	0	82.6	30.8	0	0
COc1cc(-c2cc(C(=O)Nc3cc(S(=O)(=O)N4CCCCC4)ccc3N3CCCCC3)c3ccccc3n2)cc(OC)c1OC	0	0	0	0	0
O=C(Nc1nc2c(s1)CN(C(=O)/C=C/c1ccco1)CC2)C1CCCO1 (stereo not drawn)	0	41	0	0	0
COc1cccc(CNS(=O)(=O)c2ccc3[nH]c(=O)[nH]c3c2)c1	0	0	0	0	0
O=C1CC(C(=O)NCCc2ccccc2)n2c(nc3ccccc32)N1 (stereo not drawn)	0	43	0	0	0
Cc1nc(C2CCN(S(C)(=O)=O)CC2)cc(N2C(=O)OCC2Cc2ccccc2)n1 (stereo not drawn)	0	0	0	0	0
O=C(COc1ccc(Cl)cc1)Nc1ccc(S(=O)(=O)Nc2ccccc2)cc1	0	0	0	0	0
Cc1cccc(C)c1NC(=O)C1(NC(=O)C(C)O)CCCC1 (stereo not drawn)	0	0	0	0	0
